Compound activity (PubChem)
BioA inh-1 = inhibitors of Mycobacterium tuberculosis BioA enzyme; purified M. tuberculosis BioA enzyme, plate reader; inhibition, % at 9.99 µM; AID 602481; actives 0.096% (n = 360,000); in the data active = inhibition above about 40%
SARS 3CLpro inh = SARS-CoV 3CLpro protease inhibition | recombinant SARS-CoV 3CLpro, quenched FRET peptide cleavage | inhibition, % at 6 µM | actives 0.14% (n = 290,000) | AID 1706; in the data active = inhibition above about 12%
DUSP3 inh = blocks human VHR1 dual specificity phosphatase; P51452; inhibition, % at 13.3 µM; AID 1654; actives 0.52% (n = 290,000); recombinant VHR phosphatase, pNPP absorbance; in the data active = inhibition above about 50%
Target sequence (P51452 whole entry, looked up): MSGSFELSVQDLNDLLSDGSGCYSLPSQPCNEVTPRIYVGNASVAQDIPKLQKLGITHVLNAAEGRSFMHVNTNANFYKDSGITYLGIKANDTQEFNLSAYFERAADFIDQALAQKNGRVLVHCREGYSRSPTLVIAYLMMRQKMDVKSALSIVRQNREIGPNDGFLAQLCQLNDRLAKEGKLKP
Mtb hypoxia inh = reduces hypoxia-regulated biosensor signal in M. tuberculosis; actives 0.1% (n = 300,000); fluorescence inhibition, % (test concentration not listed); M. tuberculosis hypoxia-regulated fluorescent reporter, fluorescence; in the data active = fluorescence inhibition mostly above about 23%, no sharp cut-off; inactive = mostly below about 17%
FadD28 binding = inhibitors of Mycobacterium tuberculosis FadD28 bisubstrate binding | FadD28 bisubstrate probe binding, fluorescence polarization | inhibition, % at 12.5 µM | actives 0.22% (n = 360,000) | AID 588549; in the data active = inhibition above about 8.5%, passing the limit was not always enough
BioA inh-2 = inhibitors of Mycobacterium tuberculosis BioA enzyme | shares compounds with BioA inh-1 | purified BioA enzyme, plate reader, dose response | max activity, % | 310 tested, under 10 active | AID 651679;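 also: top concentration of the dilution series was 10 µM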
Target sequence (P9WQ81 whole entry, looked up): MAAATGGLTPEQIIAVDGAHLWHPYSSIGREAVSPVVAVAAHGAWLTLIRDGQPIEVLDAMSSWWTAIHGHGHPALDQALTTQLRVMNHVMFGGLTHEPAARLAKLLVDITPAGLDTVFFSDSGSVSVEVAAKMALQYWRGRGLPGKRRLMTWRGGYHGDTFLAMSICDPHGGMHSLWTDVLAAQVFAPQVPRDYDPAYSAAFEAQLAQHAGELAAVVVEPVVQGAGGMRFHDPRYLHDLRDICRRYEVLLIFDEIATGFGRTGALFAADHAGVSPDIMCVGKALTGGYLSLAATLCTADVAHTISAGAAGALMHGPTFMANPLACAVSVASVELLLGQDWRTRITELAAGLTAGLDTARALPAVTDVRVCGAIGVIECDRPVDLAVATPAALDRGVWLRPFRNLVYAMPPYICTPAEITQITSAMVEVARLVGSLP
HepG2 tox 2 = cytotoxicity in HepG2 cells; max activity, %; shares compounds with BioA inh-1; 310 tested, under 10 active; plate reader
3T3 cytotox 5 = NIH3T3 viability loss | shares compounds with BioA inh-1 | NIH3T3 cytotoxicity, plate reader | activity change, negative = cytotoxicity, % at 26 µM | 310 tested, under 10 active
* hit, by the source's call; i = inactive; nt = no result shown; [ ] = remark or other dose. Hits are enriched below; roughly 0.7% of the tested compounds scored in any of these assays. Unless noted, no rule for the calls is given here.

SMILES	BioA inh-1	SARS 3CLpro inh	DUSP3 inh	Mtb hypoxia inh	FadD28 binding	BioA inh-2	HepG2 tox 2	3T3 cytotox 5
CCOC(=O)C1(CCc2ccccc2)CCN(C(=O)CN2CCOC2=O)CC1	58.6*	1.3	12.0	4.5	-0.8	-4.1	23.0	8.7
O=C1CCCc2c1cc(C(=O)NCc1ccco1)c(=O)n2-c1ccc(Cl)cc1	50.2*	3.2	-6.0	6.3	1.8	3.0	21.3	2.0
COc1cc(OC)c(C(=O)Nc2cccnc2)cc1OC	84.9*	3.0	41.5	0.9	-0.7	3.7	-7.1	-3.1
COc1ccc(S(=O)(=O)Nc2ccc(N3CCOCC3)cc2)cc1	-1.3	-2.1	-2.2	-0.6	-1.6	nt	nt	nt
CC(Cc1ccccc1)=NNC(=O)CNC(=O)Cc1ccc(Cl)cc1	nt	nt	nt	-4.2	nt	nt	nt	nt
O=C(Nc1ccccc1)C1=CC(c2coc3ccccc3c2=O)CC(OCc2ccc(CO)cc2)O1 (centres undefined)	nt	nt	nt	-0.6	nt	nt	nt	nt
O=C(/C=C/c1cn(CC(O)CN2CCCCC2)c2ccccc12)c1cccs1 (centres undefined)	nt	-1.5	8.5	6.1	-2.7	nt	nt	nt
O=C1CCCc2c1cc(C(=O)NCCCN1CCOCC1)c(=O)n2-c1ccc(Cl)cc1	45.0*	-7.3	3.4	nt	0.9	-5.1	-3.6	-2.1
Cc1ccc(-n2ncc3c2CC(C)(C)CC3NC(=O)CCc2cccnc2)cc1 (centres undefined)	44.7*	0.1	11.2	4.7	-1.3	-7.5	-11.9	7.4
Cc1nn(Cc2ccccc2)c(Cl)c1C=NNC(=O)CNc1cccc(C(F)(F)F)c1	nt	nt	nt	3.7	nt	nt	nt	nt
CCOC(=O)c1ccc(N2C(=O)c3n[nH]c(C)c3C2c2ccc(OC)c(OC)c2)cc1 (centres undefined)	100.8*	-0.3	19.9	-1.7	-5.3	-8.3	-12.4	0.6
COc1ccc(C(=O)OCCc2ccc(O)cc2)cc1	0.9	-0.1	-6.8	12.4	0.0	nt	nt	nt
Cc1cc(C=C2SC(=S)NC2=O)c(C)[nH]1	nt	nt	nt	14.5	nt	nt	nt	nt
COC(=O)C1CCN(C(c2ccc(OC)c(OC)c2)c2sc3nc(C)nn3c2O)CC1 (centres undefined)	45.0*	nt	8.4	2.0	0.0	-8.0	13.8	-7.3
COC(=O)[C@@]12CCCN1C(c1ccc(-c3ccc(Cl)c(Cl)c3)c(OC)c1)C1C(=O)N(C)C(=O)C12 (some centres undefined)	nt	nt	nt	-0.6	nt	nt	nt	nt
CCCCOCCCNC(=O)N[C@@H](CCSC)C(=O)OC	-0.8	-1.6	7.0	4.0	-4.0	nt	nt	nt
Cc1nn(CCC(=O)O)c2nc(-c3cccnc3)cc(C(F)(F)F)c12	47.7*	-1.5	31.6	0.3	-1.4	7.1	10.4	-0.5
COC(CNC(=O)C(CSCc1ccccc1)N1Cc2ccccc2C1=O)OC (centres undefined)	nt	nt	nt	10.1	nt	nt	nt	nt
CC(=O)c1ccc(N2CCN(C(=O)c3ccc4c(c3)OCO4)CC2)cc1	91.2*	5.0	1.8	4.1	0.5	-5.5	6.1	-4.4
O=C(Nc1ccc(NS(=O)(=O)c2ccccc2)cc1)c1cccnc1	51.6*	2.7	15.8	-0.4	3.5	8.9	-9.2	-3.4
O=C(O)C(=Cc1c(C(=O)O)[nH]c2cc(Cl)cc(Cl)c12)c1ccccc1	nt	nt	nt	2.7	nt	nt	nt	nt
O=C(Nc1cccnc1)c1ccc(Oc2ccccc2)cc1	68.9*	0.6	2.0	6.3	-2.8	-8.9	-7.8	5.6
O=C(C[C@@H]1C[C@@H]2c3cc(NC(=O)c4cccnc4)ccc3O[C@@H]2[C@@H](CO)O1)NCc1cccc(F)c1	50.6*	nt	nt	nt	nt	-8.0	i	1.3[23.5 µM]
Cn1cccc1C=NNC(=O)C1COc2ccccc2O1 (centres undefined)	nt	nt	nt	18.7	nt	nt	nt	nt
CN1C(=O)C2C(C=Cc3ccccc3)N3C(=O)CN(Cc4ccccc4)C(=O)[C@@]3(C)C2C1=O (some centres undefined)	nt	nt	nt	-9.3	nt	nt	nt	nt
SMILES	BioA inh-1	SARS 3CLpro inh	DUSP3 inh	Mtb hypoxia inh	FadD28 binding	BioA inh-2	HepG2 tox 2	3T3 cytotox 5
O=C1CSC(=S)N1/N=C/c1cc(Br)ccc1O	nt	2.5	26.0	nt	nt	nt	nt	nt
O=C(C[C@H]1C[C@H]2c3cc(NC(=O)c4cccnc4)ccc3O[C@H]2[C@H](CO)O1)NCc1ccccn1	40.4*	nt	nt	nt	nt	-2.5	i	-5.6
CCc1c(C)nc2ncnn2c1Nc1ccc(C#N)c(Cl)c1	40.4*	0.0	-14.5	-0.2	0.3	-5.6	-7.2	-6.6
CC1CCC/C(=C\Nc2ccc(C(=O)O)c(O)c2)C1=O (centres undefined)	nt	2.5	1.5	nt	4.3	nt	nt	nt
Cc1cnc(C(=O)NC2CC(C)(C)Cc3c2cnn3-c2cccc(F)c2)cn1 (centres undefined)	63.0*	-0.4	19.0	nt	0.5	-3.7	20.1	3.0
COc1ccc(C2CC(=O)C=C(c3cc(F)ccc3F)C2)cc1OC (centres undefined)	nt	nt	nt	8.5	nt	nt	nt	nt
Cc1sc2nc(SCC(=O)NCc3ccco3)n(C)c(=O)c2c1C	nt	0.3	7.8	16.4	-2.2	nt	nt	nt
COc1cc(C=C(NC(C)=O)C(=O)Nc2ccc(NC(C)=O)cc2)ccc1OC(C)=O	nt	nt	nt	5.7	nt	nt	nt	nt
C/C=C(/C)C(=O)OC(C)(C)[C@@H]1Cc2c(ccc3ccc(=O)oc23)O1	52.8*	2.1	0.9	nt	-4.0	3.9	15.3	2.9
COc1ccccc1S(=O)(=O)N1CC[C@@H]2[C@H](CO)Nc3ccc(-c4ccccc4)cc3[C@@H]21	43.2*	nt	nt	nt	nt	5.0	i	-4.3[23.5 µM]
O=C(C[C@@H]1C[C@@H]2c3cc(NC(=O)c4cccnc4)ccc3O[C@@H]2[C@@H](CO)O1)NCc1cccnc1	41.5*	nt	nt	nt	nt	-6.9	i	-5.0
CCCOC(=O)c1cccc(NC(=O)c2cccnc2)c1	43.3*	0.3	11.3	18.6	-2.3	-7.6	7.0	-3.2
O=C(Nc1ccc2c(c1)[C@H]1C[C@@H](CC(=O)N3CCc4ccccc4C3)O[C@H](CO)[C@H]1O2)c1cccnc1	55.0*	nt	nt	nt	nt	-3.7	i	-6.7
CC(C)(C)[S@](=O)N1Cc2cc(C(=O)NCc3ccccc3F)nc(-c3cccc(-c4cccnc4)c3)c2[C@@H]1CCO	42.4*	nt	nt	nt	nt	-6.9	i	-5.4[23.5 µM]
Cc1ccc(-n2c3c(cc(C(=O)NCc4ccco4)c2=O)C(=O)CCC3)cc1	30.7	4.3	3.4	0.4	1.4	nt	nt	nt
COC(=O)c1cc(NC(=O)CSc2nnc(N)s2)ccc1Cl	1.6	-2.5	16.6	5.8	-0.9	nt	nt	nt
CCn1c(=N)n(CC(=O)C(C)(C)C)c2ccccc21	2.7	4.0	-11.1	-0.5	-1.9	nt	nt	nt
COc1ccc(-c2nc3ccc(Cl)cn3c2Cc2ccccc2)cc1OC	69.7*	nt	nt	nt	-5.8	-8.9	-13.2	-6.7
CCN(CC)c1ccc(C=c2sc3nnc(-c4ccccc4C)n3c2=O)cc1	nt	nt	nt	-1.3	nt	nt	nt	nt
